# HT1080 IDH1KD tx – qHTS for induction of synthetic lethality in tumor cells producing 2HG: qHTS for the HT-1080-IDH1KD cell line. HT-1080 IDH1 knockdown viability, ATP luminescence, 48 h. Potency, µM (top dose mostly 46.1 µM), most hits filed as cytotoxic. hit rate 2% among 360,000. AID 686971, 2013
#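 In this qHTS, HT-1080 cells depleted of IDH1 are exposed for 48 h at 37 °C to compound titrations. Toxicity is scored from CellTiter-Glo luminescence, with DMSO as full viability and medium alone as none.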
# KB-3-1 cytotox – qHTS assay for MDR1-selective chemotherapeutics: Primary screen using the parental adenocarcinoma cell KB-3-1; KB-3-1 viability, CellTiter-Glo ATP luminescence, 72 h; Potency, µM (highest dose often 46.1 µM), hits mostly cytotoxic; hit rate 1.4% among 400,000; also: nearly all actives have a fitted effect of over 60% in size
#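 Cells are dispensed, compounds pinned in, plates held at 37 °C for 72 h, then CellTiter-Glo is added and luminescence read after 10 minutes. Cell line: parental KB-3-1 in phenol-red-free DMEM, 10% FBS.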
# MCF10A rereplic – A quantitative high throughput screen for small molecules that induce DNA re-replication in MCF 10a normal breast cells | MCF 10A DNA re-replication, Hoechst nuclear intensity, 48 h | Potency, µM (highest dose often 46.1 µM), usual class: activators | hit rate 2.9% among 350,000 | AID 624296, 2012; also: nearly all actives have a fitted effect of over 50% in size
# KB-V1 cytotox – qHTS assay for MDR1-selective chemotherapeutics: Primary screen using the drug-selected MDR subline cells KB-V1. KB-V1 MDR cells viability, CellTiter-Glo, 72 h. Potency, µM (titrated, usually from 46.1 µM), usual class: cytotoxic. hit rate 3.4% among 400,000. AID 1347076, 2019; also: nearly all actives have a fitted effect of over 60% in size
#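 Compound-treated KB-V1 multidrug-resistant cells, 72 h, 37 degrees C; viability by CellTiter-Glo. Fitted qHTS curves give the values.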
# SW480 rerep – A quantitative high throughput screen for small molecules that induce DNA re-replication in SW480 colon adenocarcinoma cells. hit rate 1.8% among 340,000. SW480 DNA re-replication, Hoechst DNA content imaging, 48 h. AID 624297, 2012. Potency, µM (series often up to 46.1 µM), hits mostly activators; also: nearly all actives have a fitted effect of over 55% in size
#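 Treated cells incubate 48 hr (37 C, 5% CO2), are stained 40 min with Hoechst, and nuclear fluorescence is enumerated; a rise in nuclei with high DNA signal marks re-replication.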
# HT1080NT lethal – qHTS for induction of synthetic lethality in tumor cells producing 2HG: qHTS for the HT-1080-NT fibrosarcoma cell line | HT-1080-NT fibrosarcoma viability, CellTiter-Glo ATP luminescence, 48 h | Potency, µM (doses to about 46.1 µM), actives largely listed as cytotoxic | hit rate 1.6% among 360,000 | AID 686970, 2013;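 also: NT is the 2HG producing partner of a matched IDH1 knockdown line; nearly all actives have a fitted effect of over 55% in size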
#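 Toxicity toward the 2HG-producing NT line was scored as %Activity, normalised to DMSO and no-cell wells, from CellTiter-Glo luminescence after 48 hours' treatment.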
# Hits are given with their value; . = inactive; ? = inconclusive; / = not tested or not shown; ! = not active in a repeat; [ ] = another dose, or the depositor's remark. Shown are actives, neighbours in structure and some others; about 7.9% of the full set was active somewhere. Calls follow the shape of the dose curve; as a rule, active = well fitted curve in the direction sought with a large enough effect; inconclusive = small, poorly fitted or top-dose-only effect, or another doubt; inactive = no such curve, though single readings can be large; an effect the other way counts as inactive or inconclusive.
SMILES,HT1080 IDH1KD tx,KB-3-1 cytotox,MCF10A rereplic,KB-V1 cytotox,SW480 rerep,HT1080NT lethal
Cc1ccc2c(c1)C(=O)N1[C@H]3c4cc(C)ccc4OC[C@@H]3[C@H](c3ccccc3)[C@]1(C)C(=O)N2,7.31µM,?,5.8µM,?,?,?
COc1ccc(OC)c(/C(O)=C/C(=O)C(=O)Nc2ccccc2OC)c1,.,.,.,9.2µM,.,.
Cc1nc(N2CCN(Cc3ccccc3)CC2)nc2c1C(=O)CC(C)C2 (centres undefined),.,.,.,20.6µM,.,.
O=C(NCCN1CCC(n2c(=O)[nH]c3ccccc32)CC1)c1ccncc1,.,?,/,?,/,.
CN1C/C(=C/c2ccsc2)C(=O)/C(=C/c2ccsc2)C1,?,?,18.4µM,?,3.26µM,?
O=C(O)CCn1cc(/C=C2/NC(=S)N(c3ccccc3)C2=O)c(-c2ccccc2)n1,.,.,.,.,.,.
CCCC1O[C@@H]2C[C@H]3[C@@H]4CCC5=CC(=O)C=C[C@]5(C)[C@H]4[C@@H](O)C[C@]3(C)[C@]2(C(=O)CO)O1 (some centres undefined),.,.,.,.,.,.
COc1ccc(C(C(=O)NC2CCCC2)n2c(CSCCOc3ccccc3)nc3ccccc32)cc1 (centres undefined),.,.,/,?,/,.
COc1ccc(CNC(=O)C2CCCN(S(=O)(=O)c3ccc4c(ccn4C)c3)C2)c(OC)c1 (centres undefined),/,.,/,.,/,/
CCOc1ccccc1C1NC(=O)c2ccccc2O1 (centres undefined),.,.,.,.,.[9.22 µM],.
CCOCCCNC(=O)c1c(NC(=O)c2cc(=O)c3cc(C)c(C)cc3o2)sc2c1CCC2,/,.,/,.,/,/
Cc1ccccc1-c1nc(S(=O)(=O)c2ccccc2)c(NCCCN2CCOCC2)o1,.,23.1µM,.,.,.,.
COc1cccc(/C=C2\Sc3ccc(C(=O)NCc4cccnc4)cc3N(C)C2=O)c1,.,.,?,.,?,.
COc1ccc(C2CC(c3ccccc3)=NN2c2ccc(C(N)=O)cc2)cc1 (centres undefined),?,.,?,.,21µM,?
OC[C@@H]1[C@@H](c2ccccc2)C(c2cccc(Cl)c2)=NN1c1ccccc1,?,?,?,?,?,12µM
CCOc1cccc(C2C(C(=O)c3ccc(C)o3)=C(O)C(=O)N2c2nnc(C)s2)c1 (centres undefined),.,.,.,.,.,.
CC(C)CCN(Cc1ccco1)C(=O)c1cc2c(s1)-c1ccccc1OC2,/,.,/,?,/,/
C/C(=N\NC(=O)C(C)Nc1cccc(Cl)c1)c1ccc([N+](=O)[O-])cc1 (centres undefined),.,.,.,18µM,.,.
O=C(c1cc(-c2cccc(O)c2)on1)N1CCN(C(c2ccccc2)c2ccccc2)CC1,?,18.4µM,6.51µM,?,.,?
Cc1cc(-n2c(C)cc(C(=O)CSc3nnnn3-c3ccc(Cl)cc3)c2C)no1,.,.,6.5µM,.,.,.
O=c1c2oc3ccccc3c2ncn1Cc1ccc(Br)cc1,/,.,/,.,/,/
COc1ccc(NC(=O)CSc2nnc(Cc3cccn3C)n2CCc2ccccc2)cc1OC,.,.,.,15µM,.,.
Cc1cccc(N/C=C/c2onc(C)c2[N+](=O)[O-])c1,.,?,.,.,.[9.22 µM],.
COc1cc2c(cc1OC)C(c1cc3cc4c(cc3[nH]c1=O)OCO4)N(C(=O)C(C)C)CC2 (centres undefined),.[9.24 µM],.,8.2µM,.,?,.
CCOc1ccc(CNC(=O)CCC(=O)N2CC3CCCN3c3ccccc32)cc1 (centres undefined),/,.,/,.,/,/
SMILES,HT1080 IDH1KD tx,KB-3-1 cytotox,MCF10A rereplic,KB-V1 cytotox,SW480 rerep,HT1080NT lethal
Cc1cccc(NC(=S)NNc2cccc(Cl)c2)c1,?,.,?,.,?,23µM
CC1=C(C(=O)N(C(C)C)C(C)C)CC(CC(=O)NC2CC2)C(=O)N1CCC1=CCCCC1 (centres undefined),.,.,/,.,/,.
CCCCN1CCCC1C(=O)Nc1c(C)cc(C)cc1C (centres undefined),/,/,.,/,.,/
CSc1nc(-c2ccccc2)c(C#N)c(=O)[nH]1,.,.,.,.,.,.
CCOC(=O)c1ccccc1NC(=O)Cn1ncc2c1-c1ccccc1OC2,/,?,/,.,/,/
CCOC(=O)N1CCN(S(=O)(=O)c2ccc(C(=O)NNc3nc4ccc(Cl)cc4s3)cc2)CC1,?,?,?,.,?,?
Cc1[nH]nc(N=CC2=C(O)CC(C)(C)CC2=O)c1-c1ccc(Cl)cc1,.,.,18.4µM!,20.6µM!,?,.
Cc1cc2c3c(c1)C(C)CC(C)(C)N3C(=O)C2=O (centres undefined),.,.,.,.,.,.
C[C@H]1CN([C@@H](C)CO)C(=O)Cc2cc(NC(=O)CCC(F)(F)F)ccc2O[C@H]1CN(C)S(=O)(=O)c1ccc(Cl)cc1,4.61µM,4.61µM,4.61µM,.,3.26µM,3.66µM
CSc1ccccc1NC(=O)CN(C)CC(=O)c1c(C)[nH]c2ccccc12,.,.,.,21µM,.,.
COc1cccc(NC(=O)COC(=O)c2ccccc2C(=O)N(C)c2ccccc2)c1,.,.,.,23µM,.,.
CCOC(=O)[C@H]1[C@H]2COc3ccc(OC)cc3[C@@H]2N2C(=O)c3cc(OC)ccc3NC(=O)[C@@]12C,.,.,.,?,6.5µM,.
O=C(N/N=C/c1ccccc1O)NC12CC3CC(CC(C3)C1)C2,?,.,?,.,.,?
CCOC(=O)C1=C(C)NC2=C(C(=O)CC(c3ccc(OC)c(OC)c3)C2)C1c1ccc(C)o1 (centres undefined),.,.,.,18µM,.,.
Cc1cc(C)c2c(N)c(C(=O)Nc3ccccc3F)sc2n1,.,.,29µM,.,.,.
COc1cccc(/C=N/NC(=O)CNC(=O)CCc2ccccc2)c1O,21µM,.,.,?,.,?
Cc1c(Cl)sn(-c2ccc(Cl)cc2)c1=O,2.59µM,16.4µM,3.26µM,?,1.84µM,25.9µM
C=CCN(CC=C)C(=S)NC(=O)c1ccc(OC)cc1,.,.,.,16µM,.,.
CCOC(=O)C1=CCN(S(=O)(=O)c2ccccc2F)C1c1ccccc1 (centres undefined),.,.,/,.,/,.
Cc1cc(C)n2nc(CC#N)c(C#N)c2n1,.,.,.,?,.,.
CCc1ccc(NC(=O)c2cc3ccccn3n2)cc1,/,15µM,/,?,/,/
COCc1cc(C)nc(OCC(=O)N/N=C/c2ccc(O)cc2)c1C#N,.,.,.,.,18µM,.
C/C(=N\Nc1ccc([N+](=O)[O-])cc1)c1ccc(O)cc1,?,.,15µM,.,23µM,?
CCC(CO)Oc1cc(NCc2ccccc2)c2ncn(C(C)C)c2c1 (centres undefined),.,.,.,.,.,.
